Assay outcomes (PubChem BioAssay)
An excerpt weighted towards active compounds, which were near 0.66% of everything screened.
Rango dissoc inh = prevents RanGTP from dissociating the Rango-importin beta complex. O95149+P62826. Biochemical FRET Rango-importin beta, RanGTP-induced dissociation. Potency, µM (titrated, usually from 46.1 µM), inactives show top-dose activity change, negative = inhibition. 340,000 tested, 0.071% active; further: % of control where 0% means no effect; nearly all actives have a fitted effect of over 45% in size
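Rango/importin beta premix (0.1/0.25 uM final), PBS + 1 mM DTT + 0.02% Tween-20 + 0.1% BSA; cpd 5 min RT; FRET pre-read; + RanGTP-RCC1 (0.6 uM Ran, 2 mM GTP, 0.2 uM RCC1); 45 min RT; FRET post-read, ex 430, em 486/530 nm.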
Rango-impB inh = prevents formation of the Rango-importin beta complex; Potency, µM (highest dose often 92.2 µM), inactives show at the highest dose inhibition of complex formation; 340,000 tested, 0.031% active; Rango CFP/YFP FRET sensor + importin beta, 45 min;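 further: 0% = DMSO wells and 100% = buffer wells lacking importin beta; nearly all actives have a fitted effect of over 15% in size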
Target sequence (Q14974 whole entry, looked up): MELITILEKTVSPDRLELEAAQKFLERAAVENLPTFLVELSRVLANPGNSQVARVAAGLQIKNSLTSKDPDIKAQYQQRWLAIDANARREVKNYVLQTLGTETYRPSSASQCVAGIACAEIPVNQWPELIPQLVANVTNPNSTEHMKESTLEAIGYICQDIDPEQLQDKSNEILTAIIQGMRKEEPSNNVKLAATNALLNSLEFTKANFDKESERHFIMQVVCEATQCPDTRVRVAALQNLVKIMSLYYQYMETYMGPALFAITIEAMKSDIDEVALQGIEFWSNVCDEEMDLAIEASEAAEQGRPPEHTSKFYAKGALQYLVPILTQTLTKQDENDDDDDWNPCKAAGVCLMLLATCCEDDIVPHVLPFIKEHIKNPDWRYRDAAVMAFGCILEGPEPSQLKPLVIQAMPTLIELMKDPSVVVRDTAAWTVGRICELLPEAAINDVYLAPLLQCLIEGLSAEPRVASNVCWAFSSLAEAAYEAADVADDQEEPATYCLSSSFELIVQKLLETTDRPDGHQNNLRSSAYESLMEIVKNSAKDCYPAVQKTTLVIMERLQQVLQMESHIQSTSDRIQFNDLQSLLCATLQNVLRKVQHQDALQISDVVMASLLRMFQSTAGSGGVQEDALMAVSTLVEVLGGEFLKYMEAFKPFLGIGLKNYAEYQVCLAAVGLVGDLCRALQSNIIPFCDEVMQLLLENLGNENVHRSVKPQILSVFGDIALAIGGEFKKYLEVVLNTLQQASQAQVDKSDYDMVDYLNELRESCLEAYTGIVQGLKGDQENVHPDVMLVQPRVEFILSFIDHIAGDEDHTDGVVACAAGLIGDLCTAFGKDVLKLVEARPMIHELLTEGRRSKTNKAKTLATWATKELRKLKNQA
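FRET biosensor (snurportin 1 IBB flanked by EYFP and cerulean), 50 nM, with compound 5 min, then 0.125 microM importin beta in PBS, 1 mM DTT, 0.02% Tween-20, 0.1% BSA. CFP/YFP ratio read after 45 min at room temperature; pre-read flags interference.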
gsp antag = gsp mutant antagonism; gsp-mutant cells, cAMP HTRF, 30 min; Potency, µM (series often up to 76.9 µM), inactives show top-dose activity change, negative = inhibition, usual class: inhibitors; 340,000 tested, 0.4% active; AID 624288; calls by dose curve; cell line not stated here;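 further: intracellular cAMP measured with PDE inhibitor Ro 20-1724 present during compound exposure; on the % scale 0 is the no-effect control and ±100 the full control effect; nearly all actives have a fitted effect of over 65% in size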
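G418-selected cells were plated in DMEM/10% FBS for 16-24 h at 37C, then treated with compounds plus the PDE inhibitor […] (300 uM solution added) for 30 min at 37C. Intracellular cAMP was measured by HTRF after 30 min lysis at room temperature.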
gsp ag = activates gsp, the McCune-Albright syndrome mutation. gsp mutant cells, cAMP HTRF, 30 min. AID 624287. 340,000 tested, 0.13% active. Potency, µM (highest dose often 76.9 µM), inactives show top-dose activation (cAMP increase), most hits filed as activators; active means well fitted activation curve with a large enough effect; inconclusive means small, poorly fitted or top-dose-only effect, or another doubt; inactive means no such curve, though single readings can be large or run the other way; cell line not stated here;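 further: phosphodiesterase inhibitor Ro 20-1724 added with compounds to block cAMP breakdown; nearly all actives have a fitted effect of over 60% in size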
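Cells in DMEM/10% FBS with G418 were pretreated with compounds in DMSO plus […] (300 uM stock) for 30 min at 37C. cAMP was measured by HTRF (cAMP-d2 plus anti-cAMP antibody-K) after 30 min at room temperature.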
* marks the source's active call; other numbers are inactive results; ? = inconclusive; / = no result given; [ ] = dose if it differs, or a comment. Unless noted, the call rests on the fitted dose curve. Potency means the concentration at half of the fitted maximal effect.

SMILES	Rango dissoc inh	Rango-impB inh	gsp antag	gsp ag
CCn1c(SCC(=O)c2[nH]c(C)c(C(C)=O)c2C)nnc1-c1ccncc1	2%	-2%	-10%	-4%
O=C1c2ccccc2C(=O)N1CCCc1cn(C[C@H]2CC[C@@H]([C@@H]3CC[C@H](Cn4cc(CCCN5C(=O)c6ccccc6C5=O)nn4)O3)O2)nn1	-6%	-1%	-7%	/
O=C1[C@H]2[C@@H](c3ccccc3)N[C@]3(CCCN(Cc4ccc(Br)cc4)C3=O)[C@H]2C(=O)N1Cc1ccccc1	/	/	/	-29%
Cc1nc2c(C(=O)NCCC(C)C)c[nH]n2c(=O)c1Cl	4%	4%	-5%	5%
Cc1cc(=O)[nH]c(SCC(=O)C23CC4CC(CC(C4)C2)C3)c1C#N	4%	2%	35µM*	19%
CCn1c(=NC(=O)CS(=O)(=O)c2ccc(C)cc2)sc2cccc(OC)c21	-1%	-1%	35µM*	5%
COc1cc(NC(C)CCCN)c2nc(C)ccc2c1Oc1ccc(F)cc1 (stereo not drawn)	/	/	/	22%
Cc1nn(-c2ccccc2)c(C)c1NC(=O)COc1ccc(Br)cc1Cl	-9%	0%	35µM*	-2%[15.4 µM]
O=C(O)c1cccnc1SCc1cn2cc(Br)ccc2n1	7%	-1%	-4%	28%[15.4 µM]
CCOC(=O)C1CCCN(C(=O)c2ccc3c(c2)N(C)C(=O)/C(=C/c2ccccc2Cl)S3)C1 (stereo not drawn)	-19%	-4%	11µM*	-19%
CC1=CC(=O)C(Sc2ccc(C)cc2)=CC1=O	/	/	/	27%
COc1ccccc1CC1S/C(=N/N=C/c2ccco2)NC1=O (stereo not drawn)	-10%	2%	28µM*	-28%
O=C(COC(=O)c1ccc(F)cc1F)Nc1ccc2c(c1)OCO2	/	/	/	-44%
O=C(N/N=C/c1cccc(Br)c1)c1ccc(Cn2cc(Br)cn2)o1	36%	-1%	35µM*	35%[15.4 µM]
O=S(=O)(c1ccccc1)N1N=C(c2cccs2)CC1c1ccc(F)cc1 (stereo not drawn)	-6%	4%	2%	-5%
O=C(Nc1ccc(Cl)cc1C(=O)c1ccccn1)c1ccccc1	/	/	/	-13%
O=[N+]([O-])c1ccc(-c2cnc(SC(c3ccccc3)c3ccccc3)[nH]2)cc1	?	?	35µM*	-6%[15.4 µM]
Cn1c([N+](=O)[O-])cnc1N1CCN(c2nncs2)C1=O	21%	-2%	5%	10µM*
CCN1C(=O)[C@H]2[C@@H](c3ccc(OC)cc3)N[C@]3(CCCN(Cc4ccc(C)cc4)C3=O)[C@H]2C1=O	/	/	/	-83%
Cc1cc(Cl)ccc1OCC(=O)NNC(=O)C1CCN(c2ncnc3sc(C)c(C)c23)CC1	13%	3%	35µM*	17%
C=CCSC(=C(C#N)C#N)c1cc2c([nH]1)CCCC2	16µM*	?	-17%	17%
O=C(NCc1cccnc1)c1cc(C(=O)C2CC2)c[nH]1	0%	?	11µM*	1%[15.4 µM]
c1ccc2c(NCCc3c[nH]c4ccccc34)c3ccccc3nc2c1	15µM*[inhibitor]	?	-13%	-15%
Cc1ccc(C(=O)N2CCC3(CC2)Oc2ccc(F)cc2C(=O)C32CC(c3cccnc3)=NO2)s1 (stereo not drawn)	1%	-1%	35µM*	/
COc1ccc(C2=NS(=O)(=O)N(C)C(C(=O)Nc3ccc(C(C)=O)cc3)=C2)cc1OC	12%	?	32µM*	35%
SMILES	Rango dissoc inh	Rango-impB inh	gsp antag	gsp ag
COC(=O)c1ccc(CSc2ccccc2NC(=S)Nc2cccc(SC)c2)o1	/	/	/	1%
CCc1ccc(NS(=O)(=O)c2ccc(OC)c3ncccc23)cc1	-23%	0%	0%	7%
O=C1C=CC(=O)c2c(O)c(N3CCN(CCOCCO)CC3)c(Br)c(O)c21	-16%	?	25µM*	?
Fc1ccc(N2N=C(c3cccs3)CC2c2ccccc2)cc1 (stereo not drawn)	9.2µM*[inhibitor]	?	8%	0%[15.4 µM]
CC(=O)Nc1nc2n(n1)C(c1ccc(Cl)cc1)C=C(C)N2 (stereo not drawn)	13µM*	?	3%	0%
O=C(N/N=C/c1ccc(F)cc1)c1ccc(Br)cc1	-3%	4%	4%	40µM*
C=C1C(=O)C23CCC4C(C)(C(=O)OC)CCCC4(C)C2CCC1(O)C3 (stereo not drawn)	-7%	2%	7%	9%
O=C(c1cc(-c2ccncc2)nc2ccc(Br)cc12)N1CCN(Cc2ccc3c(c2)OCO3)CC1	20%	-4%	28µM*	19%[15.4 µM]
CCN(CC)S(=O)(=O)c1ccc(Cl)c(NC(=O)CSc2cccc[n+]2[O-])c1	-7%	0%	12%	8.9µM*
O=C(NC(C(=O)N/N=C/c1cccc2ccccc12)c1n[nH]c(=O)c2ccccc12)c1ccccc1 (stereo not drawn)	-3%	-2%	5%	23%
COc1cc(NC(c2ccccc2)c2ccccc2)cc(OC)c1OC	-6%	2%	11µM*	0%[15.4 µM]
CC(=O)c1c(C)[nH]c(C(=O)COC(=O)CNS(=O)(=O)c2ccccc2)c1C	13%	-3%	-21%	-7%
Cc1nn(-c2ccccc2)c(C)c1NC(=O)COc1ccc(C#N)cc1	-14%	-2%	1%	-1%
COc1ccc(-c2cccc(C(=O)Nc3ccccc3C)c2)cc1	14%	1%	10%	1%
O=C(O)c1cc(NC(=O)c2ccc3c(c2)C(=O)N(Cc2cccnc2)C3=O)cc(C(=O)O)c1	6%	-3%	12%	0%
CCCCCn1c(N2CCCC2)nc2c1c(=O)n(C)c(=O)n2C	-5%	4%	?	7%[15.4 µM]
CCN(C(=O)CN1C(=O)NC2(CCC(C)CC2)C1=O)C1CCCCC1 (stereo not drawn)	/	/	/	6%
CC(C(=O)O)N1C(=O)/C(=C/c2cccn2C)SC1=S (stereo not drawn)	2.6µM*	?	0%	-53%
CC(=O)c1ccc(N2CCN(C(=O)c3n[nH]c4ccccc34)CC2)cc1	17%	2%	11µM*	-8%[15.4 µM]
CC(OC(=O)CN(C)S(=O)(=O)c1ccc(Cl)cc1)C(=O)Nc1ncc(Cl)cc1Cl (stereo not drawn)	-12%	2%	-22%	-1%
CC(c1ccccc1)N(CCC(c1ccccc1)C1CCOC(C)(C)C1)C(=O)c1ccco1 (stereo not drawn)	1%	-1%	?	-20%
Cc1ccc(Cn2cc(SCC(=O)Nc3nccs3)c3ccccc32)cc1	-3%	-2%	5%	3%
O=C(OCc1cn([C@H]2C[C@H](c3ccc(Cl)cc3)N(CC3CCCCC3)C[C@@H]2O)nn1)c1ccccc1	/	/	/	-38%
COc1cccc2sc(=NC(=O)CS(=O)(=O)c3ccc(F)cc3)n(C)c12	-2%	5%	-6%	25%
CN1c2ccccc2C(O)=C(C(=S)Nc2ccc(F)c(Cl)c2)S1(=O)=O	2%	-1%	40µM*	9%[15.4 µM]
SMILES	Rango dissoc inh	Rango-impB inh	gsp antag	gsp ag
COCCNC(=O)c1cn(C)c2ccc(S(=O)(=O)N(C)C3CCCCC3)cc2c1=O	-1%	1%	11µM*	-15%
CC(=O)N1CCC(C(=O)Nc2cc(S(=O)(=O)N3CCCCC3)ccc2C)CC1	/	/	/	-96%
O=C(Nc1cccc([N+](=O)[O-])c1)c1ccc2nc(N3C(=O)CCC3=O)sc2c1	1%	-1%	?	-2%
COc1cc2[nH]c3c(N4CCN(c5ccc(Cl)cc5)CC4)ncnc3c2cc1OC	-2%	0%	-6%	4%
CC1(C)CC(=O)C=C(c2ccc(-c3ccc(OC(F)(F)F)cc3)cc2)C1=O	/	/	/	-34%
Cc1nn(Cc2ccc(Cl)c(Cl)c2)c(C)c1NC(=O)c1cc(-c2ccco2)on1	-17%	-4%	32µM*	5%
